Screening data (PubChem)
EPAC1 antagonist – qHTS for Antagonist of cAMP-regulated guanine nucleotide exchange factor 3 (EPAC1): primary screen; EPAC1 GEF assay, Rap1b-BODIPY-GDP exchange fluorescence; Potency, µM (doses to about 115 µM), actives largely listed as inhibitors; 360,000 compounds, 0.14% hits; AID 720709, 2013; note: nearly all actives have a fitted effect of over 50% in size
Target sequence (O95398 whole entry, looked up): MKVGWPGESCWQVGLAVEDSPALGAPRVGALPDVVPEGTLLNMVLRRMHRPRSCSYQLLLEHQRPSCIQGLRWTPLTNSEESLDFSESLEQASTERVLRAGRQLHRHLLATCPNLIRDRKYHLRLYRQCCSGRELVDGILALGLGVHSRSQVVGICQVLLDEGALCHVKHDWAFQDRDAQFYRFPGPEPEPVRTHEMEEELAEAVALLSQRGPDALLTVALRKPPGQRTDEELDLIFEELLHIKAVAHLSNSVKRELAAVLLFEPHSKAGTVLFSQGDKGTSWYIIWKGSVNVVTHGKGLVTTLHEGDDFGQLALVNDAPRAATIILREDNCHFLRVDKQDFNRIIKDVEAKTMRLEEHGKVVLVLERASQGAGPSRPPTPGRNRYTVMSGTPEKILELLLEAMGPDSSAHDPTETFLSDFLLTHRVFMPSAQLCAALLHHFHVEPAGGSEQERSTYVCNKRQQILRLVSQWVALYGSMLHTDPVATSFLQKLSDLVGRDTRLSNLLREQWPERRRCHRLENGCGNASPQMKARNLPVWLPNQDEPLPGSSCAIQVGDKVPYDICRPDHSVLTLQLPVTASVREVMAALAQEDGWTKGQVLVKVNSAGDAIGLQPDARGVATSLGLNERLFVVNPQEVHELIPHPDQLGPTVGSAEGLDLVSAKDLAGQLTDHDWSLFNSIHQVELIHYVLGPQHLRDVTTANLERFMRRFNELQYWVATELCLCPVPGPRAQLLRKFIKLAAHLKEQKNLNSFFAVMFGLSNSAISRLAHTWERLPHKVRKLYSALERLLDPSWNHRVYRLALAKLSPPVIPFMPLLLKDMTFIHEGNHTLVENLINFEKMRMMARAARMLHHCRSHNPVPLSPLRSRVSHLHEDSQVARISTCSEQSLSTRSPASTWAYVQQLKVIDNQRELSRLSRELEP
EPAC1 agonist – qHTS for Agonist of cAMP-regulated guanine nucleotide exchange factor 3 (EPAC1): primary screen; EPAC1 agonist qHTS, biochemical assay; response scale: 100% = response to 6.5 mM cAMP; 360,000 compounds, 0.073% hits; Rap guanine nucleotide exchange factor 3 (Homo sapiens), O95398; Potency, µM (titrated, usually from 154 µM), most hits filed as activators; note: nearly all actives have a fitted effect of over 60% in size
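Fluorescent GDP-exchange assay: 100 nM EPAC1 with 250 nM Rap1B preloaded with BODIPY-GDP and 50 uM GDP; compounds tested as concentration series, 5 min at room temperature, then read every 5 min for 30 min (ex 480/em 540 nm); normalized to 6.5 mM cAMP.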
EPAC2 ag – qHTS for Agonist of cAMP-regulated guanine nucleotide exchange factor 4 (EPAC2): primary screen; 360,000 compounds, 0.079% hits; EPAC2 activation, biochemical qHTS; response scale: 100% = 6.5 mM cAMP response; Rap guanine nucleotide exchange factor 4 (Homo sapiens), Q8WZA2; AID 720711, 2013; Potency, µM (highest dose often 154 µM), most hits filed as activators; note: nearly all actives have a fitted effect of over 50% in size
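Fluorescence exchange assay: 100 nM EPAC2 with 250 nM RAP1B-BODIPY-GDP and 50 uM GDP; compounds tested as a concentration-titration series (qHTS). Loss of Rap1-bound BODIPY-GDP fluorescence read at 480/540 nm; data normalized to 6.5 mM cAMP.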
EPAC2 antagonist – qHTS for Antagonist of cAMP-regulated guanine nucleotide exchange factor 2 (EPAC2): primary screen. Rap guanine nucleotide exchange factor 4 (Homo sapiens), Q8WZA2. EPAC2 GEF exchange of Rap1B-BODIPY-GDP, fluorescence. Potency, µM (series often up to 114 µM), most hits filed as inhibitors. 360,000 compounds, 0.18% hits. AID 720708, 2013; note: nearly all actives have a fitted effect of over 45% in size
Numbers stand for hits; 0 = inactive; ? = inconclusive; + = active, no number. This is a sample that favours compounds with a hit; in the whole collection about 0.39% have one here. Calls come from the whole dose curve; as a rule, active = well fitted curve in the direction sought with a large enough effect; inconclusive = small, poorly fitted or top-dose-only effect, or another doubt; inactive = no such curve, though single readings can be large; an effect the other way counts as inactive or inconclusive.

SMILES | EPAC1 antagonist | EPAC1 agonist | EPAC2 ag | EPAC2 antagonist
CCCN1CC=C2C(C#N)=C(N)C(C#N)(C#N)C(c3cccc(OC)c3OC)C2C1 (centres undefined) | 0 | ? | 0 | 22µM
O=C(Nc1cccc(C(F)(F)F)c1)Nc1nnc([C@@H]2C[C@H](O)[C@@H](CO)O2)s1 | 0 | 0 | 0 | 0
CCOc1ccc(S(=O)(=O)Nc2nc3ccccc3nc2-n2ccc(=NC(=O)c3cccs3)cc2)cc1 | 0 | ? | 100µM | 0
CN(C)c1ccc(-c2cc3ccccc3c(=O)o2)cc1 | 0 | 0 | 100µM | 0
Nc1ccc2nc3c(=O)n(CCc4ccccc4)c(=O)[nH]c3nc2c1 | 0 | 112µM | 63.1µM | 0
Clc1cccc(-c2ccc3nccn3c2)c1Cl | 0 | 0 | 0 | ?
Cc1ccc(NC(=O)CSCC(=O)N(C)CCOc2ccc(Cl)cc2)cc1 | 0 | 0 | 0 | 0
COC(=O)[C@]12CCCCC=C1N(CCc1ccc(OC)c(OC)c1)C(=O)[C@H](CC(=O)NCc1cccs1)C2 | 0 | 0 | 0 | 0
COC(=O)CSc1nc(C)cc(Oc2ccccc2)n1 | 50µM | 0 | 0 | 0
O=C(CSc1nc(-c2ccccc2)nc2ccccc12)Nc1cccc(C(=O)O)c1 | 0 | 0 | 0 | 0
Cc1cc(/C=C2\SC(=S)NC2=O)cc(C)c1O | ? | 0 | 0 | 15.8µM
CCC(=O)NC(c1ccc(C)cc1)c1ccc2cccnc2c1O (centres undefined) | 0 | 0 | 0 | 16µM
CCCCCCCCN1[C@@H](CC(=O)O)c2cc(C(F)(F)F)ccc2S1(=O)=O | 0 | 0 | 0 | 0
COc1ccc(NC(=O)C2(C)CCN2CC2CCCCC2)cc1OC (centres undefined) | 0 | 0 | 0 | 0
O=c1c2ccccc2ncn1-c1ccc(Cl)cc1Cl | 0 | 0 | 0 | ?
Clc1cccc(Cl)c1C1Nc2cccc3cccc(c23)N1 | ? | 0 | 0 | 56.2µM
Cc1ccc(CNC(=O)c2cccc3c2C(=O)c2ccc(N4CCOCC4)cc2S3(=O)=O)cc1 | 0 | 0 | 0 | 0
O=C1NC(=S)S/C1=C\c1cccc([N+](=O)[O-])c1 | ? | 0 | 0 | 50.1µM
CCSc1nnc(-c2sc3nnc(-c4ccccc4)c(-c4ccccc4)c3c2N)o1 | 0 | 0 | 100µM | 0
CCOc1ccc(-n2c(C)cc(C(=O)CCl)c2C)cc1 | 0 | 0 | 0 | 8.9µM
CC1(C(=O)NS(=O)(=O)c2ccc(F)cc2F)CCN1C(=O)C1(c2ccc(Cl)cc2)CCC1 (centres undefined) | ? | 0 | 0 | 35µM
COC(=O)c1ccc(/C=C(\C#N)C(=O)NC(C)c2ccccc2)cc1 (centres undefined) | 0 | 0 | 0 | 0
CCCc1[nH]c2ccc(C#N)cc2c1CCC | 0 | 0 | 0 | 28.2µM
CCOc1ccccc1NC1c2ccccc2C(=O)N1Cc1ccco1 (centres undefined) | 0 | 0 | 0 | 16µM
CSC1=NSC2=NC(=O)/C(=C/c3coc4ccc(O)cc4c3=O)C(=N)N12 | 0 | 79.4µM | 100µM | 0
SMILES | EPAC1 antagonist | EPAC1 agonist | EPAC2 ag | EPAC2 antagonist
Cc1cccc(-n2c(C)cc(C=C3C(=O)c4ccccc4C3=O)c2C)c1 | 0 | 0 | 0 | 0
CCCCCCCCCCCCN1[C@@H](CC(=O)O)c2cc(F)ccc2S1(=O)=O | 79.4µM | 0 | 0 | ?
Cc1cc(C=C2C(=O)c3ccccc3C2=O)c(C)n1-c1ccc(Cl)cc1 | 0 | 0 | 0 | 79.4µM
Cc1cc(/C=C2\SC(=S)NC2=O)c(C)n1C | ? | 0 | 0 | 0
CCOC(=O)c1c(NC(=O)/C=C\C(=O)O)sc(C)c1-c1ccccc1 | 0 | 0 | 0 | 0
O=C(CSc1nc2nc(-c3cccs3)cc(C(F)(F)F)c2c(=O)[nH]1)Nc1ccc(F)c(F)c1 | 79µM | 0 | 0 | 0
CC1=NCCN1S(=O)(=O)c1c(C(C)C)cc(C(C)C)cc1C(C)C | 0 | 0 | 0 | 79µM
CCCCN(C)C(=O)c1sc(=O)n(Cc2ccc(Cl)c(Cl)c2)c1C | 0 | 0 | 0 | 0
Cc1nc2ccccc2c(=O)n1/N=C/c1ccc(O)c(O)c1O | ? | 0 | 0 | 0
CC(=O)Nc1ccc(-c2ccnc3c2CC(C(=O)Nc2cccc(N(C)C)c2)O3)cc1 (centres undefined) | 0 | 0 | 0 | 0
N#C/C(=C\c1ccccn1)c1nc2ccccc2s1 | ? | 0 | 0 | 25.1µM
Cc1sc(N)c(C(=O)c2ccccc2Cl)c1C | 0 | 0 | 0 | 31.6µM
O=[N+]([O-])c1ccc(Sc2cccc[n+]2[O-])c2nonc12 | 35µM | 0 | 0 | 56µM
COc1ccc(NC(=O)C/C(C)=N/NC(=O)c2cnccn2)cc1 | 0 | 0 | 0 | 0
Cc1cccc(-c2ccc([N+](=O)[O-])cc2CN2CCN(c3ncc(Cc4ccccc4)cn3)CC2)c1 | 0 | 0 | 0 | 0
CCOC(=O)c1c(NC(=O)/C=C/C(=O)O)sc(C)c1-c1ccc(C(C)(C)C)cc1 | 56.2µM | 0 | 0 | ?
CCC12CC1(C(=O)OC)C(=O)N1CCc3c([nH]c4ccccc34)C12 (centres undefined) | 0 | 0 | 0 | 0
CCCn1c(O)c(N=Nc2ccc3ccccc3n2)c2ccccc21 | 0 | 0 | 89µM | 0
CC1CCN(c2ccc3c(c2)S(=O)(=O)c2cccc(C(=O)NC[C@@H]4CCCO4)c2C3=O)CC1 | 0 | 0 | 112µM | 0
O=C1Cc2ccccc2C(=O)N1 | 56.2µM | 0 | 0 | ?
CCN1CC=C2C(C#N)=C(N)C(C#N)(C#N)C(CCc3ccccc3)C2C1 (centres undefined) | ? | 100µM | 50µM | 45µM
C[C@@H]1CN([C@H](C)CO)S(=O)(=O)c2ccc(C3=CCCCC3)cc2O[C@H]1CN(C)C(=O)Cc1cccnc1 | 0 | 0 | 0 | 0
CSC1=NSC2=NC(=O)/C(=C/c3coc4ccccc4c3=O)C(=N)N12 | 0 | 100µM | 89.1µM | 0
CC1CCN(C(=O)CSc2nnc(CN3CCOCC3)n2-c2ccccc2)CC1 | 31.6µM | 0 | 0 | 0
CC(NC(=O)/C(C#N)=C/c1ccc(N2CCOCC2)cc1)c1ccccc1 (centres undefined) | 0 | 89.1µM | ? | 0
O=C(/C=C/c1ccco1)Nc1cccc(C(=O)Nc2ccccc2C(=O)O)c1 | 50.1µM | 0 | 0 | 0
CN(CCc1ccccn1)C(=O)Nc1ccc(C(C)(C)C)cc1 | 0 | 0 | 0 | 0
CCN(CC)C1=CC2=CC(=C(C#N)C#N)CCC2CC1 (centres undefined) | 0 | ? | 100µM | 0
CCCNC(=O)C1(C)CCCN(Cc2ccc(-c3ccccn3)cc2)C1 (centres undefined) | 0 | 0 | 0 | 0
O=C1NC(=S)SC1=Cc1ccccc1Cl | ? | 0 | 0 | 35.5µM
